Laboratory results published in PubChem BioAssay AID1159580 (chemical genetic matrix, 2015).
The whole screen tested about 5,500 compounds, of which about 2,000 (36%) were called active. Not shown: some 18% with an inconclusive outcome. No stated cut-off is given here; in the data, active means normalized growth mostly below about 0.91 (no sharp cut-off); inconclusive means no clear call, values can overlap the other calls; inactive means mostly above about 0.92. This is one part of the list.

Experiment: chemical genetic growth profiling, strain panel (AID 1159580);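 further: tested at 20 µM; growth read once vehicle control cultures reached saturation at 30 °C; 1 = growth at the plate median or of vehicle wells; lower values mean less growth of the strain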
Details: growth OD
[1] = S. cerevisiae deletion strains, locus YGR078C, strain PAC10, hits give low values
[2] = S. cerevisiae deletion strains, locus YGR229C, strain SMI1, hits give low values
[3] = S. cerevisiae deletion strains, locus YNL153C, strain GIM3, hits give low values
[4] = S. cerevisiae deletion strains, locus YNL322C, strain KRE1, hits give low values
[5] = S. cerevisiae deletion strains, locus YPL055C, strain LGE1, hits give low values
[6] = S. cerevisiae deletion strains, locus YPL241C, strain CIN2, hits give low values

Measured: normalized growth

COC(=O)c1c(Cl)c(Cl)c(C(=O)OC)c(Cl)c1Cl
inactive: S. cerevisiae deletion strains, locus YAL013W, strain DEP1, hits give low values 0.991 | S. cerevisiae deletion strains, locus YBR021W, strain FUR4, hits give low values 0.972 | S. cerevisiae deletion strains, locus YBR229C, strain ROT2, hits give low values 1 | S. cerevisiae deletion strains, locus YCL029C, strain bik1, hits give low values 1.01 | S. cerevisiae deletion strains, locus YDL035C, strain GPR1, hits give low values 1.01 | S. cerevisiae deletion strains, locus YDL074C, strain BRE1, hits give low values 0.927 | S. cerevisiae deletion strains, locus YDL101C, strain DUN1, hits give low values 0.978 | S. cerevisiae deletion strains, locus YDL134C, strain PPH21, hits give low values 0.998 | S. cerevisiae deletion strains, locus YDL185W, strain tfp1, hits give low values 1.01 | S. cerevisiae deletion strains, locus YDL192W, strain arf1, hits give low values 1 | S. cerevisiae deletion strains, locus YDR101C, strain arx1, hits give low values 0.995 | S. cerevisiae deletion strains, locus YDR150W, strain NUM1, hits give low values 1 | S. cerevisiae deletion strains, locus YDR162C, strain NBP2, hits give low values 0.997 | S. cerevisiae deletion strains, locus YDR318W, strain mcm21, hits give low values 1 | S. cerevisiae deletion strains, locus YDR388W, hits give low values 1 | S. cerevisiae deletion strains, locus YDR502C, strain sam2, hits give low values 0.999 | S. cerevisiae deletion strains, locus YEL061C, strain CIN8, hits give low values 0.999 | S. cerevisiae deletion strains, locus YER110C, hits give low values 1 | S. cerevisiae deletion strains, locus YER155C, strain BEM2, hits give low values 0.984 | S. cerevisiae deletion strains, locus YER167W, strain BCK2, hits give low values 0.998 | S. cerevisiae deletion strains, locus YGL078C, strain dbp3, hits give low values 1.01 | S. cerevisiae deletion strains, locus YGL086W, strain mad1, hits give low values 0.998 | S. cerevisiae deletion strains, locus YGL248W, strain PDE1, hits give low values 1.01 | [1] 0.987 | S. cerevisiae deletion strains, locus YGR135W, strain pre9, hits give low values 0.994 | [2] 0.988 | S. cerevisiae deletion strains, locus YGR252W, strain gcn5, hits give low values 0.944 | S. cerevisiae deletion strains, locus YHR030C, strain SLT2, hits give low values 0.971 | S. cerevisiae deletion strains, locus YHR079C, strain IRE1 (second series), hits give low values 1 | S. cerevisiae deletion strains, locus YHR094C, strain hxt1, hits give low values 1 | S. cerevisiae deletion strains, locus YHR129C, strain ARP1, hits give low values 0.996 | S. cerevisiae deletion strains, locus YHR200W, strain rpn10, hits give low values 1 | S. cerevisiae deletion strains, locus YIL066C, strain RNR3, hits give low values 0.984 | S. cerevisiae deletion strains, locus YIL073C, strain SPO22, hits give low values 1.03 | S. cerevisiae deletion strains, locus YIL125W, strain kgd1, hits give low values 0.994 | S. cerevisiae deletion strains, locus YIR030C, strain dcg1, hits give low values 1.01 | S. cerevisiae deletion strains, locus YJL095W, strain BCK1, hits give low values 0.962 | S. cerevisiae deletion strains, locus YJL134W, strain LCB3, hits give low values 1 | S. cerevisiae deletion strains, locus YJL168C, strain set2, hits give low values 1 | S. cerevisiae deletion strains, locus YJL187C, strain SWE1 (second series), hits give low values 1.01 | S. cerevisiae deletion strains, locus YJR043C, strain POL32, hits give low values 0.969 | S. cerevisiae deletion strains, locus YJR075W, strain HOC1, hits give low values 0.978 | S. cerevisiae deletion strains, locus YKL009W, strain mrt4, hits give low values 0.987 | S. cerevisiae deletion strains, locus YKL068W, hits give low values 0.996 | S. cerevisiae deletion strains, locus YKL085W, strain MDH1 (second series), hits give low values 0.995 | S. cerevisiae deletion strains, locus YKL085W, strain MDH1, hits give low values 0.995 | S. cerevisiae deletion strains, locus YKL190W, strain CNB1, hits give low values 0.998 | S. cerevisiae deletion strains, locus YKR001C, strain vps1, hits give low values 1.03 | S. cerevisiae deletion strains, locus YLR039C, strain RIC1, hits give low values 1.24 | S. cerevisiae deletion strains, locus YLR058C, strain SHM2, hits give low values 1 | S. cerevisiae deletion strains, locus YLR102C, strain apc9, hits give low values 1.01 | S. cerevisiae deletion strains, locus YLR262C, strain YPT6, hits give low values 1.18 | S. cerevisiae deletion strains, locus YLR268W, strain sec22, hits give low values 0.992 | S. cerevisiae deletion strains, locus YLR330W, strain CHS5, hits give low values 1 | S. cerevisiae deletion strains, locus YLR342W, strain FKS1 (second series), hits give low values 1.01 | S. cerevisiae deletion strains, locus YLR371W, strain rom2, hits give low values 1.01 | S. cerevisiae deletion strains, locus YLR418C, strain cdc73, hits give low values 0.929 | S. cerevisiae deletion strains, locus YML016C, strain PPZ1, hits give low values 0.993 | S. cerevisiae deletion strains, locus YML032C, strain rad52, hits give low values 1.01 | S. cerevisiae deletion strains, locus YML124C, strain tub3, hits give low values 1.01 | S. cerevisiae deletion strains, locus YMR078C, strain ctf18, hits give low values 1.01 | S. cerevisiae deletion strains, locus YMR223W, strain ubp8, hits give low values 1 | S. cerevisiae deletion strains, locus YMR263W, strain SAP30, hits give low values 0.987 | S. cerevisiae deletion strains, locus YMR307W, strain GAS1, hits give low values 0.972 | S. cerevisiae deletion strains, locus YNL067W, strain RPL9B, hits give low values 0.985 | S. cerevisiae deletion strains, locus YNL128W, strain TEP1, hits give low values 1 | [3] 1 | S. cerevisiae deletion strains, locus YNL233W, strain BNI4, hits give low values 1.01 | S. cerevisiae deletion strains, locus YNL250W, strain rad50, hits give low values 1.01 | S. cerevisiae deletion strains, locus YNL271C, strain bni1, hits give low values 1.01 | S. cerevisiae deletion strains, locus YNL298W, strain CLA4, hits give low values 0.997 | S. cerevisiae deletion strains, locus YNL307C, strain MCK1, hits give low values 0.998 | [4] 0.994 | S. cerevisiae deletion strains, locus YNR052C, strain pop2, hits give low values 1.02 | S. cerevisiae deletion strains, locus YOL006C, strain TOP1, hits give low values 0.914 | S. cerevisiae deletion strains, locus YOL012C, strain htz1 0.967 | S. cerevisiae deletion strains, locus YOL147C, strain pex11, hits give low values 1.01 | S. cerevisiae deletion strains, locus YOR061W, strain CKA2, hits give low values 0.999 | S. cerevisiae deletion strains, locus YOR069W, strain VPS5, hits give low values 1 | S. cerevisiae deletion strains, locus YOR136W, strain idh2, hits give low values 1 | S. cerevisiae deletion strains, locus YOR144C, strain elg1, hits give low values 1 | S. cerevisiae deletion strains, locus YOR184W, strain ser1, hits give low values 0.989 | S. cerevisiae deletion strains, locus YOR316C, strain cot1, hits give low values 1 | [5] 0.937 | [6] 0.99 | S. cerevisiae deletion strains, locus YPR119W, strain clb2, hits give low values 1 | S. cerevisiae deletion strains, locus YPR141C, strain kar3, hits give low values 1.01 | S. cerevisiae deletion strains, locus YPR163C, strain tif3, hits give low values 1 | S. cerevisiae deletion strains, locus YPR167C, strain met16, hits give low values 0.995 | S. cerevisiae deletion strains, strain wtn01, hits give low values 0.998 | S. cerevisiae strains, strain wild type, hits give low values 0.991

COC(=O)c1c(C)[nH]c(C)c1C(=O)c1ccccc1Cc1ccccc1
inactive: S. cerevisiae deletion strains, locus YAL040C, strain CLN3, hits give low values 0.995 | S. cerevisiae deletion strains, locus YCL061C, strain MRC1 (second series), hits give low values 1 | S. cerevisiae deletion strains, locus YDR363W, strain ESC2, hits give low values 1.02 | S. cerevisiae deletion strains, locus YER002W, strain NOP16, hits give low values 0.984 | [1] 0.989 | [2] 1.06 | [3] 0.987 | S. cerevisiae deletion strains, locus YNL175C, strain NOP13, hits give low values 0.986 | S. cerevisiae deletion strains, locus YNL197C, strain WHI3, hits give low values 0.983 | S. cerevisiae deletion strains, locus YNL224C, strain SQS1, hits give low values 0.983 | [4] 1.01 | S. cerevisiae deletion strains, locus YOR083W, strain WHI5 (second series), hits give low values 0.964 | [5] 1.01 | [6] 1
